Source: PubChem BioAssay (NCATS)
Values joined by “and” are separate entries in the source; they are usually repeats but may differ in a detail not shown here. Equal values may be shown once. Records with an inconclusive call do not appear. Entries that show only a call come without a potency. Active and inactive are the calls of the source. Unless noted, calls follow the shape of the full dose curve.

Assays:
[1] = MultiTox-Fluor Cytotoxicity Assay - LYMP1-001 - Live Cells (AID 947; active = well fitted curve in the direction sought with a large enough effect; an effect the other way counts as inactive or inconclusive)
[2] = Cell Viability - LYMP2-015 (AID 971; active = well fitted curve in the direction sought with a large enough effect; an effect the other way counts as inactive or inconclusive;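 also: cells exposed to compound for 24 h; nearly all actives have a fitted effect of over 55% in size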)
In short: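 Cells are seeded at 2500 per well and incubated 5 hr at 37 C. Compounds are added across a concentration series for 24 hr at 37 C. CellTiter-Glo is added, and luminescence is read after 30 min at room temperature.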

[3] = Cell Viability - LYMP2-024 (AID 988; active = well fitted curve in the direction sought with a large enough effect; an effect the other way counts as inactive or inconclusive; also: nearly all actives have a fitted effect of over 60% in size)
In short: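 qHTS cytotoxicity, human lymphoblastoid line, complete medium; 24 h cpd treatment, 37 C; CellTiter-Glo ATP luminescence readout; tetraoctylammonium bromide positive control; AC50 via Hill fit.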

[4] = molecular target: Estrogen receptor (Homo sapiens) (UniProt P03372); experiment: qHTS assay for small molecule antagonists of estrogen receptor alpha signaling (AID 588513; active = well fitted curve in the direction sought with a large enough effect in the signal ratio, with a control signal flat, not every such curve was filed as active; the % refers to the signal ratio)
Sequence of Estrogen receptor (Homo sapiens) (P03372 whole entry, looked up): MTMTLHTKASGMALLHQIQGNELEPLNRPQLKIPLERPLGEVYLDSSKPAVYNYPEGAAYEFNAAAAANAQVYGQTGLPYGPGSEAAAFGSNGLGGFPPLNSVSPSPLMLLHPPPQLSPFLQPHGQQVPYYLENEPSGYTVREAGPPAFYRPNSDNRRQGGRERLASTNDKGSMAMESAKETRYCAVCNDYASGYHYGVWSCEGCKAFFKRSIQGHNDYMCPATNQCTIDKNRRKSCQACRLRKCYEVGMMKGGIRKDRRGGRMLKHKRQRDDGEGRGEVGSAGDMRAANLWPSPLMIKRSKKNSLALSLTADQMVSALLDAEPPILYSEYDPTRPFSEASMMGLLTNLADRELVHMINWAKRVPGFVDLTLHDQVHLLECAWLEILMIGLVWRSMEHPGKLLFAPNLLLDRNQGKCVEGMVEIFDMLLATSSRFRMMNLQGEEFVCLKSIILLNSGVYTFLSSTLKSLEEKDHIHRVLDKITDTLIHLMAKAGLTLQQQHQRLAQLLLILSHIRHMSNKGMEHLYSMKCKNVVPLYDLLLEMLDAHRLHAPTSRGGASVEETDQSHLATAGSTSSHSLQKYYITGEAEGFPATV
In short: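 ER-alpha-UAS-bla GripTite HEK 293 cells in 2% charcoal/dextran-treated FBS medium; compounds titrated (1:2, duplicate), then stimulated with 0.5 nM 17-beta-estradiol for 18 h at 37C. CCF4 beta-lactamase fluorescence; Hill-fit IC50 and efficacy.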

[5] = molecular target: Bile acid receptor (Homo sapiens) (UniProt Q96RI1); experiment: qHTS assay for small molecule agonists of farnesoid X receptor signaling (AID 588527); conditions: HEK293T FXR-UAS-bla, beta-lactamase ratio, 16 h; stronger effect = higher value; also: series mostly up to about 77 µM
Sequence of Bile acid receptor (Homo sapiens) (Q96RI1 whole entry, looked up): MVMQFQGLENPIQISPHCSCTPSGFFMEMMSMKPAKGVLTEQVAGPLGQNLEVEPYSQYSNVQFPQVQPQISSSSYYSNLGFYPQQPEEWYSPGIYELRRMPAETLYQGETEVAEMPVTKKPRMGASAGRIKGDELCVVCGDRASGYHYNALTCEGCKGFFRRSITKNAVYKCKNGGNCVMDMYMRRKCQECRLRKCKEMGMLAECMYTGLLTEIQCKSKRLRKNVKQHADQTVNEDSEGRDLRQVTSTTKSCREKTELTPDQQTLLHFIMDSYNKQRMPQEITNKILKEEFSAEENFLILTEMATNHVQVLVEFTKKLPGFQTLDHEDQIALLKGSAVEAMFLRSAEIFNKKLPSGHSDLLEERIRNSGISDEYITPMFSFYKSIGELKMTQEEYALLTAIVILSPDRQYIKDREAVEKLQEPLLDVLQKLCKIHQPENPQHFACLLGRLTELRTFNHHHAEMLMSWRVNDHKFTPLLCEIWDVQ
In short: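 FXR-UAS-bla HEK293T cells (10% dialyzed FBS) preincubated 5-7 h at 37 C, then compounds at up to 92 uM for 16 h at 37 C. CCF4 beta-lactamase read-out after 2 h RT. Normalized to chenodeoxycholic acid (100 uM) and DMSO; Hill fit gave EC50 and efficacy.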

[6] = molecular target: Glucocorticoid receptor (Homo sapiens) (UniProt P04150); experiment: qHTS assay for small molecule antagonists of glucocorticoid receptor signaling (AID 588533; active = well fitted inhibition curve with a large enough effect in the signal ratio, with a control signal flat, not every such curve was filed as active; the % refers to the signal ratio;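 also: cells stimulated with 2 nM dexamethasone as agonist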)
Sequence of Glucocorticoid receptor (Homo sapiens) (P04150 whole entry, looked up): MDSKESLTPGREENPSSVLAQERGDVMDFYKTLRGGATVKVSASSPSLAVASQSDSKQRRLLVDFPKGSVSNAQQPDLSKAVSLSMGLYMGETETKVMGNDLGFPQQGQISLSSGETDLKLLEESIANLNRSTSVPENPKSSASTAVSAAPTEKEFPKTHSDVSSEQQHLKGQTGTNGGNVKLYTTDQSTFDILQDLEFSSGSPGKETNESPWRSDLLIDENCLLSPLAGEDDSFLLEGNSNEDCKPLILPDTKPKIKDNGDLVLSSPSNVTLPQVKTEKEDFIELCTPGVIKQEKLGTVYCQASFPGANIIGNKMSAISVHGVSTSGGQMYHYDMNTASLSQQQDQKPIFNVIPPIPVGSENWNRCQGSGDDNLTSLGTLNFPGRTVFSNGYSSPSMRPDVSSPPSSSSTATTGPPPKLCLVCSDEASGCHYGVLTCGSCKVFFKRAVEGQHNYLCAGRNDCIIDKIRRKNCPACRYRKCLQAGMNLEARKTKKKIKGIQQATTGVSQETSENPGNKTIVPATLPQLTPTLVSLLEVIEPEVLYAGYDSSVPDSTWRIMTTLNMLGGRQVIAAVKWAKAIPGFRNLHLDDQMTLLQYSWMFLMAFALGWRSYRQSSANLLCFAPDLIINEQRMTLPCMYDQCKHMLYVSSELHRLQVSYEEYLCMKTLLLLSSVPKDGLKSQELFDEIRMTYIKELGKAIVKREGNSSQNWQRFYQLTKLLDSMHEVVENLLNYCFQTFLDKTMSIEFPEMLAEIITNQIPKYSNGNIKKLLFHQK
In short: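 Antagonist-mode qHTS: compound titrations added to GRE-bla HeLa cells, then dexamethasone 2 nM final; 18 h, 37 C. CCF4 FRET fluorescence normalized to dexamethasone and DMSO; IC50 from Hill fit.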

[7] = qHTS assay for small molecule antagonists of peroxisome proliferator-activated receptor delta signaling (AID 588535; active = well fitted inhibition curve with a large enough effect in the signal ratio, with a control signal flat, not every such curve was filed as active; the % refers to the signal ratio;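 as to max response: cells co-treated with a PPAR-delta agonist as stimulator during compound exposure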); conditions: HEK293T PPARd-UAS-bla, beta-lactamase FRET ratio, 18 h; 460 nm channel
In short: (§1)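 Inhibition of PPAR-delta response element-driven beta-lactamase expression is measured in HEK293T cells exposed to a compound titration series for 18 hrs at 37 C. Half-maximal inhibition comes from Hill equation fitting.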

[8] = molecular target: Peroxisome proliferator-activated receptor gamma (Homo sapiens) (UniProt P37231); experiment: qHTS assay for small molecule agonists of peroxisome proliferator-activated receptor gamma signaling (AID 588536; active = well fitted curve in the direction sought with a large enough effect in the signal ratio, with a control signal flat, not every such curve was filed as active; the % refers to the signal ratio)
Sequence of Peroxisome proliferator-activated receptor gamma (Homo sapiens) (P37231 whole entry, looked up): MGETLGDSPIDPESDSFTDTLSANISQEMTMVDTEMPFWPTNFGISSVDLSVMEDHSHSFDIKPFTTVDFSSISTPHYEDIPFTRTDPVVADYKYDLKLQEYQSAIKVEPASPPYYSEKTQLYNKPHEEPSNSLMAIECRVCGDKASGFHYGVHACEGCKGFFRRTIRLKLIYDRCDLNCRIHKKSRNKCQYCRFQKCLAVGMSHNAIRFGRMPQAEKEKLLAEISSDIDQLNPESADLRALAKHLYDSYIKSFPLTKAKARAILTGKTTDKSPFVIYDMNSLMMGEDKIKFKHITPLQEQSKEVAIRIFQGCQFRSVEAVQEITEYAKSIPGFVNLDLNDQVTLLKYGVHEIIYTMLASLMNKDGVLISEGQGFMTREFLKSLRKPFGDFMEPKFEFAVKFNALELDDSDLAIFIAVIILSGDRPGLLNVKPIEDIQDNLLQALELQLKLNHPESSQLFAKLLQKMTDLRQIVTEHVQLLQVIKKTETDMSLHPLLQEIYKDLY
In short: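 Cells were plated and held 6–6.5 h at 37 C, then compounds were added as a titration series. After a further 16 h, CCF4 dye was loaded for 2 h at room temperature and emission at 460/530 nm recorded.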

[9] = molecular target: Vitamin D3 receptor (Homo sapiens) (UniProt P11473); experiment: qHTS assay for small molecule antagonists of vitamin D receptor signaling (AID 588541);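 also: receptor activated by calcitriol during compound treatment; series mostly up to about 77 µM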
Sequence of Vitamin D3 receptor (Homo sapiens) (P11473 whole entry, looked up): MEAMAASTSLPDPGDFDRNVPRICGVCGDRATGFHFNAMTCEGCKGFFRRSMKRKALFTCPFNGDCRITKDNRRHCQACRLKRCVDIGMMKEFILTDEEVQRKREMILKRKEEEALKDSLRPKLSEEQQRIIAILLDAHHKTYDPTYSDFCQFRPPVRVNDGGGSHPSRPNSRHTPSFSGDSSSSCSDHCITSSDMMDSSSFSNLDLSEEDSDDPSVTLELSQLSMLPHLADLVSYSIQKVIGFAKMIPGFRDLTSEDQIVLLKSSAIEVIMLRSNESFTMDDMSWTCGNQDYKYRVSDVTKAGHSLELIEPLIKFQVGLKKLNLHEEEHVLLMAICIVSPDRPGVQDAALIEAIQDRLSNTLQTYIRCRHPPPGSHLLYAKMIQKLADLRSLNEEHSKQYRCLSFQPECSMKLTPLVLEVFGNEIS
In short: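 VDR-UAS-bla HEK293T cells (2000/well, 2% charcoal-stripped FBS) were treated with titrated compounds plus 1-alpha,25-dihydroxyvitamin D3 (50 nM or 3 nM final) for 16 h at 37 C. CCF4 beta-lactamase fluorescence was read; Hill fits gave IC50.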

[10] = molecular target: Thyroid hormone receptor beta (Homo sapiens) (UniProt P10828); experiment: qHTS assay for small molecule agonists of thyroid hormone receptor beta signaling (AID 588545)
Sequence of Thyroid hormone receptor beta (Homo sapiens) (P10828 whole entry, looked up): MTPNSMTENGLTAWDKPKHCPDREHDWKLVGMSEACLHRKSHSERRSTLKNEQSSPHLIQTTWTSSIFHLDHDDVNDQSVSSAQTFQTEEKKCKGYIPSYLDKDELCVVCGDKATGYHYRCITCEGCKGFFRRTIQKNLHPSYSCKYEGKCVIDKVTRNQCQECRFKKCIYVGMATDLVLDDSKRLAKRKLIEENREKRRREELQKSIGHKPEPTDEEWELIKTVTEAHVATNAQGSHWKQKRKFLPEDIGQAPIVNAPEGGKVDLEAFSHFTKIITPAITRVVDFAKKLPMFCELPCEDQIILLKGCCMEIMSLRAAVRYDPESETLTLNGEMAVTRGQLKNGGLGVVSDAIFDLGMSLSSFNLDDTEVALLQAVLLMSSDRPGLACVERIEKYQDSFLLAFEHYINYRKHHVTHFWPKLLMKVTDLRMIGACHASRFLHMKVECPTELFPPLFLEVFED
In short: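 TR-UAS-bla-GripTite HEK 293 cells in medium with 2% charcoal/dextran FBS, 0.1 mM NEAA and 1 mM sodium pyruvate were treated with titrated compounds for 18 hrs at 37 C. Beta-lactamase reporter was read with CCF4 dye (ex 405, em 460/530 nm); EC50 from Hill fits.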

[11] = molecular target: Thyroid hormone receptor beta (Homo sapiens) (UniProt P10828); experiment: qHTS assay for small molecule antagonists of thyroid hormone receptor beta signaling (AID 588547; active = well fitted inhibition curve with a large enough effect in the signal ratio, with a control signal flat, not every such curve was filed as active; the % refers to the signal ratio;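 also: cells stimulated with 0.4 nM T3 agonist during compound exposure; series mostly up to about 77 µM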); conditions: TR-UAS-bla HEK293, beta-lactamase ratio, antagonist mode, 18 h
In short: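 TR-UAS-bla GripTite HEK293 cells in 2% charcoal/dextran FBS medium were preincubated 4 h at 37 C, given compound (0.59 nM to 92 uM) plus 0.4 nM T3 (final) for 18 h, then CCF4 for 2 h at RT; Hill fit gave IC50.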

[12] = qHTS assay for small molecule activators of the p53 signaling pathway (AID 651743; active = well fitted activation curve with a large enough effect in the signal ratio, not every such curve was filed as active; the % refers to the signal ratio; also: series mostly up to about 92 µM); conditions: HCT-116 p53RE-bla, beta-lactamase FRET ratio, 16 h; activation: stronger effect = higher value
In short: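 Agonist-mode quantitative HTS in HCT-116 cells carrying a p53-response-element beta-lactamase reporter; 16 h compound treatment at 37 C, then FRET substrate loading for 2 h at room temperature and fluorescence read.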

[13] = qHTS assay for small molecule activators of the nuclear factor-kappa B (NF-kB) signaling pathway (AID 651749; active = well fitted activation curve with a large enough effect in the signal ratio; the % refers to the signal ratio; also: series mostly up to about 77 µM); conditions: NF-kB-bla ME-180 cells, beta-lactamase FRET ratio, 16 h; stronger effect = higher value
In short: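 Human ME-180 cervical cells with an NF-kB-bla construct; compounds added via 23 nL pin transfer, DMSO as vehicle; incubation 16 hr. Reporter activity measured by FRET disruption.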

[14] = molecular target: Peroxisome proliferator-activated receptor delta (Homo sapiens) (UniProt Q03181); experiment: qHTS assay for small molecule agonists of peroxisome proliferator-activated receptor delta signaling (AID 588534)
Sequence of Peroxisome proliferator-activated receptor delta (Homo sapiens) (Q03181 whole entry, looked up): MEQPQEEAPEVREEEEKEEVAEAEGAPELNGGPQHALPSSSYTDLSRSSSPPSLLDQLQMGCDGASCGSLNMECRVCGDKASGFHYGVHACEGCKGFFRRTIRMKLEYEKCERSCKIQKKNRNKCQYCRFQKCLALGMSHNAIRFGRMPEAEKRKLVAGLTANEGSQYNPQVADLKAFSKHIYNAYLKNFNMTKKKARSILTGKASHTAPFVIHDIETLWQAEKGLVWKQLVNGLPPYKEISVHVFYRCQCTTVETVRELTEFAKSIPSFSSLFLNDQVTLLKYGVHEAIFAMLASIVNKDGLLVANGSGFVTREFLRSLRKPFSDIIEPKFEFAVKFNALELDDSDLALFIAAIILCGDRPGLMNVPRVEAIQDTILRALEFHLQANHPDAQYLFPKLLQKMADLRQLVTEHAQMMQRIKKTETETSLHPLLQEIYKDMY
In short: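 Agonist-mode qHTS; reporter cells, 5 hrs 37 C pre-incubation; compound titration, 18 hrs 37 C; CCF4 dye, 2 hrs RT; fluorescence read. EC50/efficacy via Hill fit.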

[15] = molecular target: Peroxisome proliferator-activated receptor delta (Homo sapiens) (UniProt Q03181); experiment: qHTS assay for small molecule antagonists of peroxisome proliferator-activated receptor delta signaling (AID 588535);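 as to max response: cells co-treated with a PPAR-delta agonist as stimulator during compound exposure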
In short: as §1

[16] = molecular target: Peroxisome proliferator-activated receptor gamma (Homo sapiens) (UniProt P37231); experiment: qHTS assay for small molecule antagonists of peroxisome proliferator-activated receptor gamma signaling (AID 588537; active = well fitted inhibition curve with a large enough effect in the signal ratio, with a control signal flat, not every such curve was filed as active; the % refers to the signal ratio;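 also: reporter cells co-stimulated with 50 nM rosiglitazone agonist during compound treatment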)
In short: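 Compounds are tested as concentration series for inhibition of rosiglitazone-driven (50 nM) reporter expression in GeneBLAzer PPAR-gamma-UAS-bla HEK293 cells. After 16 h at 37 C, CCF4 substrate is added for 2 h at room temperature and blue/green fluorescence is measured.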

[17] = molecular target: Voltage-gated inwardly rectifying potassium channel KCNH2 (Homo sapiens) (UniProt Q12809); experiment: qHTS Assay for Small Molecule Inhibitors of the Human hERG Channel Activity (AID 588834; active = well fitted curve in the direction sought with a large enough effect; an effect the other way counts as inactive or inconclusive;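 also: top concentration of the series differs between compounds; lower thallium flux fluorescence means stronger hERG block; nearly all actives have a fitted effect of over 50% in size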)
Sequence of Voltage-gated inwardly rectifying potassium channel KCNH2 (Homo sapiens) (Q12809 whole entry, looked up): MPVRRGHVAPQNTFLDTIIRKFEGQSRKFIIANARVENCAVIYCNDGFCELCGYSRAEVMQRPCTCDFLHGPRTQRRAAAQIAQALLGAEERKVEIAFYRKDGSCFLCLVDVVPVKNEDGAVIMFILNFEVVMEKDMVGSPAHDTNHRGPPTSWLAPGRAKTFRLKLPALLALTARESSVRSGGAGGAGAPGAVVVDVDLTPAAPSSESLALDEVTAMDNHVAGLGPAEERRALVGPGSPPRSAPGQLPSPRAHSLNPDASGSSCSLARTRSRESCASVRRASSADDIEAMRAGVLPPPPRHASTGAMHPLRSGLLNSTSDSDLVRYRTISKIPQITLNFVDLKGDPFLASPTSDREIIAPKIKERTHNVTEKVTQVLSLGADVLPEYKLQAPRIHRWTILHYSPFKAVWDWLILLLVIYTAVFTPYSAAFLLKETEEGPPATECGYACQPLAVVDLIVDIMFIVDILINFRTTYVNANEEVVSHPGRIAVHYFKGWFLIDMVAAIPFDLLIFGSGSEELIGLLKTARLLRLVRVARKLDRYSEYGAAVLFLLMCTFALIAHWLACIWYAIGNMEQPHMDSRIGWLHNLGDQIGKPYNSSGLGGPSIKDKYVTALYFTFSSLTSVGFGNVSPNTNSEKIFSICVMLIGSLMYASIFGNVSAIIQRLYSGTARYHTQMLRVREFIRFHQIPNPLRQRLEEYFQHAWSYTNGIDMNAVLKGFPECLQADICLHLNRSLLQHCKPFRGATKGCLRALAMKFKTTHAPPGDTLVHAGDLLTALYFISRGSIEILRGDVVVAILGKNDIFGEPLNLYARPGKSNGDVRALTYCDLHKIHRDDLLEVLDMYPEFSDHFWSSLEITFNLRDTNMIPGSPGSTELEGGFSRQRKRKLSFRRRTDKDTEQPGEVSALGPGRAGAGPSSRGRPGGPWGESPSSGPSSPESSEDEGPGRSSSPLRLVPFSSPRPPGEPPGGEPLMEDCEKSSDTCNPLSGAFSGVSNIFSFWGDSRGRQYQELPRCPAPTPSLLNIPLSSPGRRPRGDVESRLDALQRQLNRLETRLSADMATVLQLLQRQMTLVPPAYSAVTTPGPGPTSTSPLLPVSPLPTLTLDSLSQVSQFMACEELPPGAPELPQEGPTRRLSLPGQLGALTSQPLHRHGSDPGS
In short: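 Thallium serves as surrogate for K+ influx through BacMam-delivered hERG in U2OS cells. Compounds are added for about 10 minutes after dye loading; stimulation buffer then starts flux, monitored kinetically on FDSS.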

[18] = qHTS assay for small molecule disruptors of the mitochondrial membrane potential - 1 hr assay (AID 651754); also: nearly all actives have a fitted effect of over 35% in size; also: potency is read from the fitted curve at half-maximal effect
In short: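 Loss of mitochondrial potential shifts the cationic dye from red mitochondrial aggregates to green cytoplasmic monomers. Cells (HepG2) are treated with compound for 1 hr before a 30 min dye incubation at 37C.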

[19] = qHTS assay for small molecule agonists of the antioxidant response element (ARE) signaling pathway (AID 651741; active = well fitted activation curve with a large enough effect in the signal ratio; the % refers to the signal ratio)
In short: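 Reporter: beta-lactamase under ARE, stably in HepG2. Exposure: 16 h, 37 C, compounds delivered in DMSO by pin tool after 5 h cell preincubation. Readout: FRET substrate fluorescence after 2 h at RT.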

[20] = molecular target: Glucocorticoid receptor (Homo sapiens) (UniProt P04150); experiment: qHTS assay for small molecule agonists of glucocorticoid receptor signaling (AID 588532; active = well fitted curve in the direction sought with a large enough effect in the signal ratio, with a control signal flat; the % refers to the signal ratio); conditions: HeLa MMTV-bla, beta-lactamase ratio, agonist, 18 h; stronger effect = higher value; percent of dexamethasone control, DMSO zero
In short: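 Titration series, up to 92 uM, applied to GRE-bla HeLa cells for 18 h at 37 C. Detection by CCF4 FRET substrate after 2 h at RT.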

Structure (SMILES) | outcome [1] | Potency [2] | Potency [3] | Potency [4] | activation [5] | outcome [6] | max response [7] | outcome [8] | outcome [9] | Potency [10] | activity change % (negative = inhibition) [11] | activation [12] | activation [13] | outcome [14] | outcome [15] | Potency [16] | Potency [17] | Potency [18] | Potency [19] | activation [20]
Nc1ncc([N+](=O)[O-])s1 | inactive | inactive | inactive | inactive | -2.74% (inactive) | inactive | 30.2% | inactive | inactive | inactive | -7.23% (inactive) | -4.14% (inactive) | 0.765% (inactive) | – | – | – | – | – | – | –
Oc1ccc(Cl)c(Cl)c1 | inactive | inactive | inactive | inactive | – | – | -12.5% | inactive | – | – | – | 2.18% (inactive) | – | inactive | inactive | inactive | inactive | 33.5 µM (active) | – | –
O=S(=O)(Cl)c1ccccc1 | inactive | – | inactive | – | 1.82% (inactive) | – | 7.79% and -11.8% | inactive | inactive | – | -1.94% (inactive) and -0.791% (inactive) | – | 0.118% (inactive) and -0.385% (inactive) | – | inactive | inactive | inactive | – | inactive | –
C=CCBr | inactive | inactive | inactive | inactive | -2.82% (inactive) | – | – | – | inactive | inactive | -19.2% (inactive) | -2.4% (inactive) | – | – | – | – | inactive | inactive | inactive | 0.974% (inactive)
Cc1cccc(N)c1C | inactive | inactive | inactive | inactive | -3.96% (inactive) | inactive | – | inactive | inactive | inactive | 2.82% (inactive) | 12.1% (inactive) | -0.847% (inactive) | – | – | – | inactive | – | inactive | –
BrC(Br)Br | inactive | inactive | inactive | – | -2.73% (inactive) | inactive | – | inactive | inactive | – | – | – | 0.744% (inactive) | inactive | – | – | inactive | inactive | – | -1.59% (inactive)
CCN(CC)N=O | inactive | inactive | – | – | -2.25% (inactive) | – | – | – | inactive | – | – | – | 0.914% (inactive) | inactive | – | inactive | inactive | inactive | inactive | –
CCCCOCC1CO1 (stereo not drawn) | inactive | – | – | inactive | -3.01% (inactive) | inactive | 13.9% | inactive | inactive | inactive | 12.9% (inactive) | – | – | inactive | inactive | inactive | – | – | inactive | -2.49% (inactive)
Nc1ccc(Cl)c(Cl)c1 | – | – | inactive | – | – | – | -10.6% | inactive | inactive | inactive | 2.33% (inactive) | 0.678% (inactive) | 0.145% (inactive) | inactive | inactive | – | inactive | inactive | – | –
OCCCCO | inactive | inactive | inactive | – | -2.93% (inactive) | inactive | -23.5% | inactive | inactive | inactive | 10.4% (inactive) | -4.12% (inactive) | -0.721% (inactive) | inactive | – | inactive | inactive | – | inactive | -5.33% (inactive)
c1ccc(Nc2ccc(Nc3ccccc3)cc2)cc1 | inactive | inactive | – | – | -1.54% (inactive) | – | 91.4% | – | inactive | inactive | – | – | – | – | inactive | – | – | 42.2 µM (active) | – | –
ClC(Cl)C(Cl)Cl | inactive | inactive | inactive | inactive | -2.53% (inactive) | inactive | – | inactive | inactive | inactive | 0.5% (inactive) | -4.56% (inactive) | -0.991% (inactive) | – | – | – | inactive | inactive | inactive | 1.52% (inactive)
